Among the data in article PMC12864922, “TDP-43 directly inhibits mRNA accumulation in neurites through modulation of mRNA stability” are binding signal values, retold here.

To fix the notation:
B1: ENSMUSG00000004113.216|Cacna1b (ssRNA)
RNA: GGGAGUUCUACAGUCCGACGAUCGCUUCGAUAUCCGCAUGCUAGUCUUAGGGACAUUGACAGUGUCCAUCAGCAUGUCAGAGAAGCAGCUGUAGUGCCCGUGUUUCUCCCUGAGUCAUGGGUUCUGAAGAAGCCAGAGCGGCACAAUGCGUGCUUGCAUGAGGCACUUUCAGCCUUUUUAAAUCUGACUCUCAGGGAUGGGAUGCCUGCCAAGUAGGGUGUAAUCUCUGUUGUGUUUUUAAAACAACAACAACAAAAUAAAACAAAAAAAAAAAACCUAGUAUUCACUGGAUGCUGAAGAGUGCUCUUGCGGUCGCACUAGUGUGGAAUUCUCGGGUGUCAAGG
B2: ENSMUSG00000035279.61|Ssc5d|92:97;148:152;163:167 (ssRNA)
RNA: GGGAGUUCUACAGUCCGACGAUCGCUUCGAUAUCCGCAUGCUAUAAAGAGGCUAGCAGAGGUGGCCUGGCCCCCCAGCACUCCUGUGCCCAUGACCACCACCACAGAGGAGGAGGAGAGGCCUCUGAGGGGAGAACACACACCCACUCUGAAAUUCACGGUGCUUAAGAUACUCUUAAACAAAAGCCAACCAUACUACAAUCGAACACACGGUGUUGUUACUGGGGAGCAGGGGCUCUGGAGGGACAGAAUUACAAUGCUGAUCCUAACUUGUCAAUGCCAUCUGUGAUGGCGUUGGAGAUCACUCUUGCGGUCGCACUAGUGUGGAAUUCUCGGGUGUCAAGG
B3: ENSMUSG00000031028.6|Tub (ssRNA)
RNA: GGGAGUUCUACAGUCCGACGAUCGCUUCGAUAUCCGCAUGCUAUAGCAGAAGAUGUGUUCACCAUGGAUUACAACUACCCACUGUGUGCACUGCAGGCCUUUGCCAUUGCUCUGUCCAGCUUUGACAGCAAGCUGGCCUGCGAGUAGAGGCCCCCCACUGCCUUUAGGUGGCCCAGUCCGGAGUGGAGCUUGCCUGCCUGCCAAGACAGCCCUGCCUACCCUCUGUUCAUAGGCCCUCUAUGGGCUUUCUGGCCUUACCAACCAGAGACUGGCUGCUCUGCCUCUGCUGCUGAAGCAGGGGGGCUCUUGCGGUCGCACUAGUGUGGAAUUCUCGGGUGUCAAGG
B4: ENSMUSG00000058297.454|Spock2 (ssRNA)
RNA: GGGAGUUCUACAGUCCGACGAUCGCUUCGAUAUCCGCAUGCUAUCAGGAGCAAGGUCACACAGGUCAGAUUAUUGUCGGUCCUGCGGGCCUCAUCCUUGAAUAAGCUGCCUGCCCAGUUCCUCCAUCCGUGUUCCUGCCUGCUCCCGUUCCCUUGUUGCGGGCAGGAGAGGUAGGGCUGUGUUGGAAAGAGUUCAACCAAAUUACGGCAGCACCACAUCUUGCCGAGCCCUGGAGCUGCCCUACUAAGAGCCUCCUUAGCCCUGGGUGCUGGGAAGGAUGGUGUACGUUGGGGAAGUUUGAGGCUCUUGCGGUCGCACUAGUGUGGAAUUCUCGGGUGUCAAGG
B5: ENSMUSG00000090935.743|Synj2bp (ssRNA)
RNA: GGGAGUUCUACAGUCCGACGAUCGCUUCGAUAUCCGCAUGCUAAAUACUCCUGGGUAAAAUUUGUAUUAGAAUGGAAAAAAAAAUGAGGGUCAGAAAGGUGAGCUAACUUCAAGUUAGAUACUCCCCUCUAUUUUGGUCUCAAAUUUGUUUUAGUGUGUCCACAACAUGAAAACAUACAAAAACUAUAUUUUAAAAAUCAGUUUACUUUCAUCUUUUCUCUUUAGGCUUUCAAUAAAGACCAGAAGGACUGAUAGACAGCUAGAGAGGAUCGUGUAGGCAUCCAGAUUAGAAUGGAAGAAUCCCUCUUGCGGUCGCACUAGUGUGGAAUUCUCGGGUGUCAAGG
B6: ENSMUSG00000022095.31|Fam160b2|161:165 (ssRNA)
RNA: GGGAGUUCUACAGUCCGACGAUCGCUUCGAUAUCCGCAUGCUACUCUGUCCUCCAUGCCGGGGACUUCAGCUGCAGGACACCUCACCUGUUGACCCCACGAGCUGAGGUUUCAAGGAGGUGCUGGCUCCUAAGGCAGUGGUAUUCUUGGAGCCUUUUAGAGGAGCUAGAGGAUGGCCAGUGAGCGCCUAGAUGCUGCCCUGCAACACAUGCGUGACUAUCUCUGCUAUAUUGUGACCAGGGCCACAACAUGAGACAACUCCAGGGGCCAGGGAGAUGAACUGCUGUCUUUGAGGCUGGCUAAACUCUUGCGGUCGCACUAGUGUGGAAUUCUCGGGUGUCAAGG
B7: ENSMUSG00000042529.39|Kcnj12 (ssRNA)
RNA: GGGAGUUCUACAGUCCGACGAUCGCUUCGAUAUCCGCAUGCUAGUUUUUUCGCAGUAGCUUGGGAAAGUUGGCGGGAGCGUGGAUGGCCAAAAUGACUGGCUCACGGCCUCGGAGGCUGAUGUAUACCCAUGGGCAAGGAGGUGACUUCUUGGGGUAGGGUUGCUCAGGAGUUAGGGACUCUGCUGGAGGCCUUAGGUGCAGGUCCCAGCCCCGGUGGGAGGAGGCUGUGUAUGUACACUUCAUUGGUUUUUAACUUGGGCAAGACUGUUUACAAACAAAAACAAACAAACAAACAAUCAAAACUCUUGCGGUCGCACUAGUGUGGAAUUCUCGGGUGUCAAGG
B8: ENSMUSG00000061578.1489|Ksr2 (ssRNA)
RNA: GGGAGUUCUACAGUCCGACGAUCGCUUCGAUAUCCGCAUGCUAUAUGUGGGUAGAAGGGUGAGUGGGUGGAUGAAUGGAUGGAUAGGUUGGUAGGUUAAUGUAUUCGUGGAUGGGUGAAUGGAUGGAUGGAUAGAUAGAUGGGAAGGUGGAUGGACAGAUGGAUGGAUGGAUAGAUAGAUGGACAGGUGGUUGGUGGAUAAAUGAGUGAAUGAUUAUGUUGAUAGAUAUGUGGGUAGGCUGAAUGGGUGAAUGGAUAGAUCGAUGACUGGAUGGAGGGUGGGUGACUGUAUAGGCAGGUGGGUCUCUUGCGGUCGCACUAGUGUGGAAUUCUCGGGUGUCAAGG
B9: ENSMUSG00000061578.1490|Ksr2 (ssRNA)
RNA: GGGAGUUCUACAGUCCGACGAUCGCUUCGAUAUCCGCAUGCUAGGUAGAAGGGUGAGUGGGUGGAUGAAUGGAUGGAUAGGUUGGUAGGUUAAUGUAUUCGUGGAUGGGUGAAUGGAUGGAUGGAUAGAUAGAUGGGAAGGUGGAUGGACAGAUGGAUGGAUGGAUAGAUAGAUGGACAGGUGGUUGGUGGAUAAAUGAGUGAAUGAUUAUGUUGAUAGAUAUGUGGGUAGGCUGAAUGGGUGAAUGGAUAGAUCGAUGACUGGAUGGAGGGUGGGUGACUGUAUAGGCAGGUGGGUAGGUAGCUCUUGCGGUCGCACUAGUGUGGAAUUCUCGGGUGUCAAGG
B10: ENSMUSG00000061578.1494|Ksr2 (ssRNA)
RNA: GGGAGUUCUACAGUCCGACGAUCGCUUCGAUAUCCGCAUGCUAAAUGGAUGGAUAGGUUGGUAGGUUAAUGUAUUCGUGGAUGGGUGAAUGGAUGGAUGGAUAGAUAGAUGGGAAGGUGGAUGGACAGAUGGAUGGAUGGAUAGAUAGAUGGACAGGUGGUUGGUGGAUAAAUGAGUGAAUGAUUAUGUUGAUAGAUAUGUGGGUAGGCUGAAUGGGUGAAUGGAUAGAUCGAUGACUGGAUGGAGGGUGGGUGACUGUAUAGGCAGGUGGGUAGGUAGCUGGAUGGGUGGGCGUAUAGAAAGCUCUUGCGGUCGCACUAGUGUGGAAUUCUCGGGUGUCAAGG
B11: ENSMUSG00000061578.1488|Ksr2 (ssRNA)
RNA: GGGAGUUCUACAGUCCGACGAUCGCUUCGAUAUCCGCAUGCUAAAUGAAUAUGUGGGUAGAAGGGUGAGUGGGUGGAUGAAUGGAUGGAUAGGUUGGUAGGUUAAUGUAUUCGUGGAUGGGUGAAUGGAUGGAUGGAUAGAUAGAUGGGAAGGUGGAUGGACAGAUGGAUGGAUGGAUAGAUAGAUGGACAGGUGGUUGGUGGAUAAAUGAGUGAAUGAUUAUGUUGAUAGAUAUGUGGGUAGGCUGAAUGGGUGAAUGGAUAGAUCGAUGACUGGAUGGAGGGUGGGUGACUGUAUAGGCAGCUCUUGCGGUCGCACUAGUGUGGAAUUCUCGGGUGUCAAGG
B12: ENSMUSG00000061578.1492|Ksr2 (ssRNA)
RNA: GGGAGUUCUACAGUCCGACGAUCGCUUCGAUAUCCGCAUGCUAAGUGGGUGGAUGAAUGGAUGGAUAGGUUGGUAGGUUAAUGUAUUCGUGGAUGGGUGAAUGGAUGGAUGGAUAGAUAGAUGGGAAGGUGGAUGGACAGAUGGAUGGAUGGAUAGAUAGAUGGACAGGUGGUUGGUGGAUAAAUGAGUGAAUGAUUAUGUUGAUAGAUAUGUGGGUAGGCUGAAUGGGUGAAUGGAUAGAUCGAUGACUGGAUGGAGGGUGGGUGACUGUAUAGGCAGGUGGGUAGGUAGCUGGAUGGGUGGCUCUUGCGGUCGCACUAGUGUGGAAUUCUCGGGUGUCAAGG
B13: ENSMUSG00000061578.1493|Ksr2 (ssRNA)
RNA: GGGAGUUCUACAGUCCGACGAUCGCUUCGAUAUCCGCAUGCUAUGGAUGAAUGGAUGGAUAGGUUGGUAGGUUAAUGUAUUCGUGGAUGGGUGAAUGGAUGGAUGGAUAGAUAGAUGGGAAGGUGGAUGGACAGAUGGAUGGAUGGAUAGAUAGAUGGACAGGUGGUUGGUGGAUAAAUGAGUGAAUGAUUAUGUUGAUAGAUAUGUGGGUAGGCUGAAUGGGUGAAUGGAUAGAUCGAUGACUGGAUGGAGGGUGGGUGACUGUAUAGGCAGGUGGGUAGGUAGCUGGAUGGGUGGGCGUAUCUCUUGCGGUCGCACUAGUGUGGAAUUCUCGGGUGUCAAGG

Over roughly 9,900 sequences, “r (bound/input frequency ratio)” has its median near 0.7; the highest 2% begin near 6.5. This excerpt belongs to a sample that is enriched for the highest values.

Chain of TDP-43 (Q13148 whole entry): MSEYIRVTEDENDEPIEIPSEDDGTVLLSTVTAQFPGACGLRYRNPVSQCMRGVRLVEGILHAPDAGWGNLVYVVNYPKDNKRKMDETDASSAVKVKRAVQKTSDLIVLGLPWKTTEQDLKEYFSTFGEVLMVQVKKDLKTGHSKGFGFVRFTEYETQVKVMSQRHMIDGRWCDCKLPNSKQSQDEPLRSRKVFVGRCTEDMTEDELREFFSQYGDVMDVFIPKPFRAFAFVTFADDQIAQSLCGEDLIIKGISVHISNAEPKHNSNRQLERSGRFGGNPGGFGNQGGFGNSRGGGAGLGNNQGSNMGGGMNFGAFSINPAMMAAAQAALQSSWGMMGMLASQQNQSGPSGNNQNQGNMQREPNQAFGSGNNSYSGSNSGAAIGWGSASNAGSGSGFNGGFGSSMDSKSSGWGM

The target of this experiment is TDP-43 (Homo sapiens, UniProt Q13148 1-414). Briefly: RNA Bind-n-Seq with designed 260-mer pool; 25 mM Tris-HCl, 150 mM KCl, 3 mM MgCl2, BSA (printed 500 mg/mL), 20 units/mL SUPERase IN; pH not stated; 500 nM RNA pool, 1 h, 4 C; TDP-43 5, 50, 500 nM; high values mean tight binding. The following applies: protein: recombinant; tags: SBP (GST cleaved off with PreScission; pGEX-GST-SBP). In outline:
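Recombinant SBP-tagged TDP-43 at 5, 50 or 500 nM was captured on streptavidin beads, then incubated 1 h at 4 °C with 500 nM of an in vitro-transcribed 260-nt 3′ UTR oligo pool in 25 mM Tris-HCl, 150 mM KCl, 3 mM MgCl2, BSA and SUPERase IN. Bound RNA was washed, eluted with biotin, reverse transcribed, PCR-amplified and sequenced. Binding is R, each oligo's mapped-read-normalized abundance in the bound sample divided by its abundance in input. Duplicates used two independent protein batches.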
Turning to B1, the binding signal was 1.66 R (bound/input frequency ratio).
On to B2, for which the binding signal was 0.434 R (bound/input frequency ratio).
As for B3, the binding signal was 0.331 R (bound/input frequency ratio).
Consider B4, for which the binding signal is 0.419 R (bound/input frequency ratio).
For the molecule B5, the binding signal was 0.123 R (bound/input frequency ratio).
B6: the binding signal is 0.326 R (bound/input frequency ratio).
The figure for B7 is 1.88 R (bound/input frequency ratio); for B8 it is 5.83 R (bound/input frequency ratio); for B9 it is 11.2 R (bound/input frequency ratio).
Regarding B10, the binding signal is 5.89 R (bound/input frequency ratio).
For B11, the binding signal was 5.5 R (bound/input frequency ratio).
The figure for B12 is 7.07 R (bound/input frequency ratio); for B13 it is 4.33 R (bound/input frequency ratio).
